Test results as given in PubChem BioAssay AID743314 (Broad Institute, 2014).
Entries with a potency or affinity are not part of this list. Results filed as inconclusive are left out.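 How the source made its calls: active means fitted half-maximal concentration no higher than twice the top tested dose, in every repeat run; inconclusive means repeat runs disagree, poor fit, or flat partial inhibition; inactive means the rest.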

Target: Endoplasmic reticulum aminopeptidase 1 (Homo sapiens) (UniProt Q9NZ08)
Sequence (Q9NZ08 whole entry, looked up): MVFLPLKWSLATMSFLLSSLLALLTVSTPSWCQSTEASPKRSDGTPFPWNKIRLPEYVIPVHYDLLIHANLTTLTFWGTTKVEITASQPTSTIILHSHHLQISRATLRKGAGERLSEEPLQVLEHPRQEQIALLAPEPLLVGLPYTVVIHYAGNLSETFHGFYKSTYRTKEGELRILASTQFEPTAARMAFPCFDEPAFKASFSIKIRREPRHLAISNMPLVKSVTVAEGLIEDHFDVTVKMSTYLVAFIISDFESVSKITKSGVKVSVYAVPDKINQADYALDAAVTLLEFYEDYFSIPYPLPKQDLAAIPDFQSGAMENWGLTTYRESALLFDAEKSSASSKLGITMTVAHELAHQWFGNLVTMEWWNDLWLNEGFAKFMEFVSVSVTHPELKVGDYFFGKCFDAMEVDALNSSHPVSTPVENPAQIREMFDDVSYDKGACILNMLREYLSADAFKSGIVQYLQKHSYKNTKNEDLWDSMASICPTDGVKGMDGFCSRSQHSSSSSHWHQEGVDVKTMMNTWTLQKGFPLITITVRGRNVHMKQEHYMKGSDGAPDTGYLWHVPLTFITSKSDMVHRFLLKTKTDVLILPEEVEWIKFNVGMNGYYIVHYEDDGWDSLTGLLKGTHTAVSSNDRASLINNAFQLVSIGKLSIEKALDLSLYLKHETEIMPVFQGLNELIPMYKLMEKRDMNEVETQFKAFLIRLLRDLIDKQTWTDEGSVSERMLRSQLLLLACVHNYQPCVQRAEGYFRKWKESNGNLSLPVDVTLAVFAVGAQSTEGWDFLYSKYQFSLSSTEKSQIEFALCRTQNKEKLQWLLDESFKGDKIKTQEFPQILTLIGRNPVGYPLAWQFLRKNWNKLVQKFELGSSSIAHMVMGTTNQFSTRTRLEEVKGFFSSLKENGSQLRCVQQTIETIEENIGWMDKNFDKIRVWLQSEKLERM
Experiment: inhibition of human ERAP1 enzyme activity – biochemical, cherry-pick, set 2, plate reader, dose response (AID 743314);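 further: 0% = neutral control wells and -100% = L-leucinethiol positive control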
Details: Recombinant ERAP1, Leu-AMC fluorescence, 60 min; series mostly up to 11 µM; activity change, negative = inhibition: at the top concentration

Activity change, negative = inhibition, inactive:
CN(C)C(=O)[C@H]1[C@H](CO)[C@H]2Cn3c(cccc3=O)[C@@H]1N2CC1CCCC1 31.6%
O=C(CNC(=O)OCc1ccccc1)Nc1ccc(F)cc1 -11.2%
CCCC#Cc1ccc2c(c1)O[C@H](CN(C)Cc1ccncc1)[C@@H](C)CN([C@H](C)CO)S2(=O)=O 14.5%
O=C(CSc1nnc2ccc(-c3ccc(F)cc3)nn12)N1CCCC1 1.64%
N=c1c(S(=O)(=O)c2ccccc2)cc2c(=O)n3ccccc3nc2n1CCCN1CCOCC1 -15.8%
COc1ccc(CN(C)C[C@H]2Oc3c(NC(=O)NC4CCCCC4)cccc3C(=O)N([C@@H](C)CO)C[C@H]2C)cc1 27.1%
CN1CCN(S(=O)(=O)c2ccc(C3CCCCC3)cc2)CC1 -7.06%
Cc1noc(C)c1NC(=O)N(C)C[C@@H]1Oc2c(NC(=O)Nc3ccc(F)cc3)cccc2C(=O)N([C@@H](C)CO)C[C@H]1C 28.5%
COc1ccc(CN(C)C[C@H]2OCCCC[C@H](C)Oc3ccc(NC(=O)Nc4ccc(F)cc4)cc3C(=O)N([C@@H](C)CO)C[C@@H]2C)cc1 12.2%
COc1ccc([N+](=O)[O-])cc1NS(=O)(=O)c1cccc(C(=O)O)c1 36.7%
COc1ccc(CN(C)C[C@H]2OCCCC[C@@H](C)Oc3ccc(NS(=O)(=O)c4cccs4)cc3C(=O)N([C@@H](C)CO)C[C@@H]2C)cc1 53.9%
COc1ccc(CN(C)C[C@@H]2Oc3c(NC(=O)NC4CCCCC4)cccc3C(=O)N([C@@H](C)CO)C[C@@H]2C)cc1 29.8%
CC1CN(Cc2cc(=O)oc3cc(O)c(Cl)cc23)CC(C)O1 (centres undefined) 86.2% [at 5.6 µM]
COc1ccc(CN(C)C[C@H]2Oc3c(NC(=O)NC4CCCCC4)cccc3C(=O)N([C@H](C)CO)C[C@@H]2C)cc1 13.5%
COc1ccc2c3c(n(C)c2c1)[C@H](CO)N(C)CC31CN(C(=O)c2cccnc2)C1 21.1%
C[C@H](CO)N1C[C@H](C)[C@H](CN(C)S(=O)(=O)c2ccccc2)Oc2ccc(NC(=O)CCN3CCOCC3)cc2C1=O 13.5%
C[C@@H]1CN([C@@H](C)CO)C(=O)c2cc(NC(=O)CCN3CCOCC3)ccc2O[C@@H]1CN(C)S(=O)(=O)c1ccccc1 15.8%
C[C@H](CO)N1C[C@H](C)[C@@H](CN(C)C)OCCCC[C@H](C)Oc2ccc(NS(=O)(=O)c3ccc(Cl)cc3)cc2C1=O 10.9%
CCOc1ccccc1N1CCN(C(=O)C2=CC=CN3CCS(=O)(=O)N=C23)CC1 -12.7%
CCc1ccc(NS(=O)(=O)c2ccc(C)c(C(=O)N3CCOCC3)c2)cc1 -17.5%
COc1ccc(CN(C)C(=O)CCCNC(=O)c2ccc(Cl)cc2)cc1 -4.67%
O=C(NCc1ccccc1Cl)c1cc(=O)[nH]c2ccccc12 -10.3%
CCc1c(C)c2cc(Cl)c(O)c(CN3CCCC3)c2oc1=O 20.7%
COc1ccc(NC(=O)Nc2ccc3c(c2)C(=O)N([C@@H](C)CO)C[C@H](C)[C@H](CN(C)Cc2ccc(C(=O)O)cc2)OCCCC[C@H](C)O3)cc1 48.4%
COc1ccc(CCOC(=O)CNC(=O)c2ccc(Cl)cc2Cl)cc1 12.7%
COc1ccccc1-c1cn(CC[C@H]2CC[C@H](NS(=O)(=O)c3ccccc3C)[C@@H](CO)O2)nn1 20.2%
C[C@@H]1CCCCO[C@@H](CN(C)C)[C@H](C)CN([C@@H](C)CO)C(=O)c2cc(NS(=O)(=O)c3ccc(Cl)cc3)ccc2O1 22.3%
CCC(=O)N1[C@@H](CO)[C@@H](c2ccccc2)C12CN(Cc1cccnc1)C2 43%
COc1ccc(CN(C)C[C@H]2Oc3ccc(NS(=O)(=O)c4ccc(C)cc4)cc3C(=O)N([C@@H](C)CO)C[C@@H]2C)cc1 20.6%
Cn1cnc(C(=O)N2CCN(C(=O)OC(C)(C)C)CC2)c1C(=O)N1CCN(C(=O)OC(C)(C)C)CC1 -10.3%
COCCN(CC(=O)Nc1cccc(C)c1C)C(=O)CN1C(=O)NC2(CCCCC2)C1=O -11.9%
COc1ccc(C2=NN(c3ccc(C(=O)O)cc3)C(c3ccc(OC)c(OC)c3)C2)cc1 (centres undefined) 364%
O=c1cc(CN2CCOCC2)c2cc(Cl)c(O)cc2o1 126%
C[C@@H]1CN([C@H](C)CO)C(=O)c2cc(NC(=O)CCN3CCOCC3)ccc2O[C@H]1CN(C)S(=O)(=O)c1ccccc1 24.3%
CCN(CC)c1ccc2c(C)c(Cl)c(=O)oc2c1 59.1%
CCn1cnc2c1c(=O)n(CC(=O)NCC(F)(F)F)c(=O)n2Cc1ccccc1 -0.513%
O=C(C[C@@H]1CC[C@@H]2[C@H](COC[C@@H](O)CN2C(=O)Cc2ccccc2)O1)NC1CCC1 36.4%
Cc1noc(C)c1NC(=O)N(C)C[C@H]1Oc2c(NC(=O)Nc3ccc(F)cc3)cccc2C(=O)N([C@H](C)CO)C[C@H]1C 9.59%
CN1C2=NCCN2C(=O)c2cc(Cl)ccc21 -10.8%
